Compounds with a hit are over-represented: about 12% of the library has one in this group of screens.
HP1b binding inh = HP1-beta chromodomain-methylated histone interaction inhibition; AlphaScreen HP1-beta / biotin-H3K9me3 peptide binding; Potency, µM (titrated, usually from 114 µM), for inactives: at the top dose activity change, negative = inhibition, hits mostly inhibitors; actives 0.56% (n = 390,000); AID 540317; also: nearly all actives have a fitted effect of over 70% in size
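HP1-beta protein (50 nM final) preincubated 30 min at room temperature with biotinylated H3(1-18)K9me3 peptide (50 nM) in PBS pH 7.4, 0.01% Tween-20, then compound added for 30 min. AlphaScreen streptavidin donor/nickel chelate acceptor beads (10 ug/mL final), 30 min dark, luminescence read.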
JMJD2A Tudor = blocks the human JMJD2A Tudor domain; Potency, µM (doses to about 114 µM), for the others: at the top dose activity change, negative = inhibition, usual class: inhibitors; actives 4.4% (n = 390,000); O75164; AlphaScreen JMJD2A-Tudor / H3K4me3 peptide binding; also: % is scaled to controls: 0 for no effect and ±100 for the full control effect; nearly all actives have a fitted effect of over 50% in size
G9a inh = inhibitors of human histone lysine methyltransferase G9a; Potency, µM (highest dose often 102 µM), for the others: at the top dose activity, negative = inhibition, most hits filed as inhibitors; AID 504332; actives 8.8% (n = 350,000); G9a H3K9 monomethylation, AlphaScreen, 2 h; also: % is scaled to controls: 0 for no effect and ±100 for the full control effect; nearly all actives have a fitted effect of over 75% in size
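G9a (20 nM) was preincubated 15 min with compound, then reacted 2 h at room temperature with 500 nM biotin-H3K9 peptide and 20 µM SAM. Monomethyl-H3K9 detected by AlphaScreen using anti-H3K9me1 antibody.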
Sfp inh = Sfp phosphopantetheinyl transferase inhibition; Q9F4F7; AID 1490; actives 3.5% (n = 310,000); Biochemical Sfp PPTase activity, qHTS; Potency, µM, without a hit: largest response in the series, negative = inhibition, most hits filed as inhibitors;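 also: the enzyme is Sfp with the accession as filed and its product quenches rhodamine fluorescence; 0% = enzyme reaction without inhibitor and -100% = no enzyme wells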
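After 15 min at room temperature with compound, 15 nM Sfp received 5 uM rhodamine-CoA plus 12.5 uM BHQ-2-ybbR (50 mM Hepes pH 7.6, 10 mM MgCl2). Rate came from the fluorescence difference over 30 min, ex 525/em 598 nm.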
BAZ2B block = inhibitors of human BAZ2B bromodomain; Potency, µM (titrated, usually from 114 µM), for inactives: top-dose activity change, negative = inhibition, actives largely listed as inhibitors; AlphaScreen BAZ2B-H3K14Ac peptide displacement; actives 4.4% (n = 360,000); Q9UIF8; AID 504333; also: % is scaled to controls: 0 for no effect and ±100 for the full control effect; nearly all actives have a fitted effect of over 60% in size
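AlphaScreen luminescence quantifies BAZ2B engagement of H3K14Ac peptide; the protein and biotinylated peptide are both at 50 nM final, buffer PBS pH 7.4 with 0.01% Tween-20, all steps at room temperature.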
PLK1 PBD block = inhibitors of human PLK1 polo-box domain binding; actives 2.8% (n = 360,000); Plk1 PBD binding of FITC phosphopeptide, fluorescence polarization; P53350; Potency, µM, for inactives: max response, negative = inhibition, actives largely listed as inhibitors; also: series mostly up to about 57 µM; % is scaled to controls: 0 for no effect and ±100 for the full control effect; nearly all actives have a fitted effect of over 65% in size
* marks the source's active call; other numbers are inactive results; ? = inconclusive; · = not tested or not shown; ! = not active in a repeat; [ ] = another dose, or the depositor's remark. Calls follow the shape of the dose curve; as a rule, active = well fitted curve in the direction sought with a large enough effect; inconclusive = small, poorly fitted or top-dose-only effect, or another doubt; inactive = no such curve, though single readings can be large; an effect the other way counts as inactive or inconclusive. Potency is read from the fitted curve at half-maximal effect.

SMILES | HP1b binding inh | JMJD2A Tudor | G9a inh | Sfp inh | BAZ2B block | PLK1 PBD block
CCN1C(=O)/C(=C/c2nc3ccccc3c(=O)n2-c2ccccc2)c2ccccc21 | 3% | ? | 3%[59 µM] | -12% | 3% | -13%
Cc1cc(S(=O)(=O)NCCCN2CCOCC2)ccc1F | 39% | 6% | 26%[59 µM] | 6% | 7% | -4%
COc1ccc(-c2cc(C(F)F)nc(-n3nc(C)cc3C)n2)cc1 | 48% | 2% | 2%[12.7 µM] | 50µM* | -1% | -5%
Cc1c(C)n(Cc2ccccc2)c2ccc(C(=O)OCCCN(C)C)cc12 | ? | 40µM* | 9% | 7% | -12% | -9%
Cc1cccc(N2CCN(C(=S)c3ccc([N+](=O)[O-])cc3)CC2)c1 | 32µM* | 40µM* | 4µM* | 25µM* | 11µM* | 4.7µM*
COc1cc(N/N=C(\C)c2ccc(O)c(C)c2)nc(-c2ccccc2)n1 | ? | ? | ? | 9% | -28% | -6%
Cc1ccc(C(=O)NCCCNCCCN(C)C)cn1 | -2% | 50µM* | ? | 23% | ? | -2%
CCOC(=O)CN1C(=O)C(O)=C(C(C)=O)C1c1ccc(F)cc1 (stereo not given) | 2% | -35% | 35µM* | 4% | 71µM* | -1%
O=C(C1CC1)N1CCc2cc(Br)cc(S(=O)(=O)N3CCN(c4cccc(C(F)(F)F)c4)CC3)c21 | -3% | -22% | ? | · | -3% | ·
Oc1ccc(N=Nc2ccccc2)o1 | 26% | -17% | 40µM* | ? | -16% | ?
CC(=O)c1ccc(OCC(O)CN2CCN(S(=O)(=O)c3c(C)c(C)cc(C)c3C)CC2)cc1 (stereo not given) | 7% | -34% | 50µM* | -6% | -19% | -6%
Cc1cc(SCC(=O)NC(=O)c2cccn2C)nc2ccccc12 | 2% | ? | 50µM* | -21% | ? | ?
CCOC(=O)C1=NNC(C(=O)c2ccccc2)C1c1ccc(Cl)cc1 (stereo not given) | -3% | -11% | · | -2% | -9% | -1%
Cc1ccc(S(=O)(=O)c2nc(-c3ccccc3Cl)oc2N2CCN(C)CC2)cc1 | ? | 50µM* | · | · | · | -3%
COc1ccc(-c2n[nH]c(=S)n2/N=C/C=C\c2ccccc2OC)cc1 | 28% | 89µM* | ? | -20% | -27% | -24%
CCCS(=O)(=O)N1CCC(C(=O)Oc2ccc(OC)cc2)CC1 | 42% | -20% | · | 22% | 31% | -5%
CCNc1nc(NCC)n2c(SCc3ccc(F)cc3)nnc2n1 | 4% | -14% | 10µM* | 2% | 8% | -12%
Cc1ccc([C@@H]2[C@@H]3C(=O)N(C)C(=O)[C@@H]3[C@]3(C)C(=O)N(CCO)CC(=O)N23)o1 | 34% | -12% | 45µM* | 3% | -17% | -8%
O=C1/C(=C/c2ccc(S(=O)(=O)O)cc2S(=O)(=O)O)CCc2ccccc21 | · | · | · | · | · | -6%
O=C(CN1C(=O)C2C3C=CC(C3)C2C1=O)OCC(=O)c1ccc(Cl)cc1 (stereo not given) | 26% | 6% | · | 2% | -10% | 0%
CN(C)c1ccc(NC(=O)Nc2ccc3c(c2)c(=O)n(C)n3-c2ccccc2)cc1 | · | · | · | · | · | -8%
Cc1cccc2nc(-c3cccc(NS(=O)(=O)c4ccccc4)c3)cn12 | -21% | -24% | -32%[59 µM] | · | -8% | ·
CCOc1ccc(NC(=S)N(Cc2ccc(N(C)C)cc2)Cc2ccco2)cc1 | ? | 16µM* | 40µM* | 5% | 35µM* | -19%
COc1cc(CN2CCNC(=O)C2CC(=O)NCCC2=CCCCC2)cc(OC)c1 (stereo not given) | 28% | -17% | 50µM* | 4% | -24% | -22%
Cn1c(=O)c2c(nc(NCCc3ccccc3)n2Cc2cccc(Br)c2)n(C)c1=O | 4% | ? | ? | · | 2% | ·
SMILES | HP1b binding inh | JMJD2A Tudor | G9a inh | Sfp inh | BAZ2B block | PLK1 PBD block
Cc1ccc(/C=C2\SC(=S)N(C3CCS(=O)(=O)C3)C2=O)cc1 (stereo not given) | 16% | -6% | -6%[59 µM] | 11% | -11% | -20%
CC1=CC(C)(C)N2C(=O)C3(NCCc4c3[nH]c3ccccc43)c3cc(C)cc1c32 (stereo not given) | -2% | -16%[11.4 µM] | ? | -11% | 56µM* | -15%
COCCN(CCOC)c1nc(C)nc2c1nc(-c1ccccc1)n2CCN1CCCC1 | · | · | · | -1% | · | ·
CCC(=O)N1CCc2cc(Br)cc(S(=O)(=O)N3CCCC(C(=O)N(C)c4ccc(Br)cc4)C3)c21 (stereo not given) | 22% | -28% | 7%[59 µM] | · | 10% | ·
O=C(CN1CCCCC1)Nc1ccccc1 | 44% | -5% | -6% | 18% | 5% | 1%
COc1ccc(/C(C)=N/N2CCCCC2)c(O)c1 | 40% | 14% | 8% | 7% | 2% | 0%
COc1cc(NC(=O)CCc2c(C)nn(-c3ccc4nnc(C)n4n3)c2C)cc(OC)c1OC | 16%[57 µM] | -5% | 24%[59 µM] | · | 2% | ·
CC(C)(C)OC(=O)N1CCC(c2c(C(=O)NCc3ccc4c(c3)OCO4)cnn2-c2ccccc2Cl)CC1 | 9% | -28% | -40%[59 µM] | · | -7%[57.1 µM] | ·
Cc1cc(-c2n[nH]c(=S)n2/N=C/c2ccccc2[N+](=O)[O-])n[nH]1 | ? | 3.5µM* | 0.4µM* | ? | ? | -18%
COc1ccc(CCN(C)C(=O)C2CCCN(C3CCN(Cc4ccccc4)CC3)C2)cc1OC (stereo not given) | 22µM* | 7.9µM* | 32µM* | -24% | 35µM* | -1%
O=c1c2ccccc2nc2n1C(CBr)CS2 (stereo not given) | 14% | -13% | ? | -10% | -22% | ?
Cc1cc(C)cc(Nc2nc3ccccc3n3cnnc23)c1 | 29% | 1% | 8%[59 µM] | · | 1% | ·
COC(=O)c1c(-c2cccc(OC)c2)csc1N | -17% | -24% | 40µM* | 56µM* | ? | ?
Cc1cccc(-c2oc3ccc(-c4ccc5c(c4)OCO5)cc3c2/C=C/c2ccc(N)cc2)c1 | 42% | -9% | 17% | 26% | -4% | -13%
CCOc1ccc(-c2nc(SCC(=O)Nc3ccc(C)c(C)c3)n3[nH]c(=O)cc3n2)cc1 | ? | 50µM* | -4%[59 µM] | · | 50µM* | ·
Cc1ccc(-n2c(-c3ccc(Cl)cc3Cl)n[nH]c2=S)cc1 | 1% | -42% | · | -5% | 0% | -21%
Cc1ccc(N2CCN(C(=S)Nc3ccccc3)CC2)cc1 | 36% | -16% | -4% | 6% | 0% | -2%
CCN1CCN(C(=S)Nc2ccc3nc(N4CCN(CC)CC4)cc(C)c3c2)CC1 | 13% | -25% | 20µM* | 6% | -4% | -20%
CC(=O)Nc1ccc(-c2csc(NC(=O)Cc3ccccc3F)n2)cc1 | -16% | -29% | 40µM* | 3% | -28% | -4%
Cc1ccc(-c2nc(CS(=O)CC(=O)N3CCN(c4ccc(F)cc4)CC3)c(C)o2)cc1 (stereo not given) | 47% | ? | 14µM*! | 4% | 28µM*! | -4%
O=C(Nc1ccc(NC(=O)c2cc([N+](=O)[O-])ccc2N2CCOCC2)cc1)c1cccs1 | 19% | -22% | 28µM* | -2% | -27% | -18%
O=C(Nc1ccc(C(=O)N2CCCc3ccccc32)cc1)c1cccs1 | 9% | 100µM* | 29% | -9% | -3% | -9%
Cc1ccc(S(=O)(=O)N2CCCCC2C(=O)Nc2nncs2)cc1 (stereo not given) | 32% | -10% | 40µM* | -22% | 0% | ?

Screens (PubChem BioAssay)
